Some of the results follow. How many sequences the whole screen found active is unknown.
Target: furin, P09958
Test: furin cleavage Z-score vs untreated control; higher = more cleavage, active = 3.5 or more, inactive = 1 or less, 8 variable residues between constant flanks
Method in brief: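 Read counts from sequencing released DNA gave abundance for each bead-bound 8-mer peptide–cDNA fusion cut by purified furin over 7.5, 15 or 30 min. The cleavage Z-score compares log counts with furin-free reactions after lowess adjustment and median absolute deviation scaling.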
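Also: purified furin at 1:10 enzyme:substrate in 50 mM HEPES pH 7.5.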

Sequence of furin, P09958 (P09958 whole entry): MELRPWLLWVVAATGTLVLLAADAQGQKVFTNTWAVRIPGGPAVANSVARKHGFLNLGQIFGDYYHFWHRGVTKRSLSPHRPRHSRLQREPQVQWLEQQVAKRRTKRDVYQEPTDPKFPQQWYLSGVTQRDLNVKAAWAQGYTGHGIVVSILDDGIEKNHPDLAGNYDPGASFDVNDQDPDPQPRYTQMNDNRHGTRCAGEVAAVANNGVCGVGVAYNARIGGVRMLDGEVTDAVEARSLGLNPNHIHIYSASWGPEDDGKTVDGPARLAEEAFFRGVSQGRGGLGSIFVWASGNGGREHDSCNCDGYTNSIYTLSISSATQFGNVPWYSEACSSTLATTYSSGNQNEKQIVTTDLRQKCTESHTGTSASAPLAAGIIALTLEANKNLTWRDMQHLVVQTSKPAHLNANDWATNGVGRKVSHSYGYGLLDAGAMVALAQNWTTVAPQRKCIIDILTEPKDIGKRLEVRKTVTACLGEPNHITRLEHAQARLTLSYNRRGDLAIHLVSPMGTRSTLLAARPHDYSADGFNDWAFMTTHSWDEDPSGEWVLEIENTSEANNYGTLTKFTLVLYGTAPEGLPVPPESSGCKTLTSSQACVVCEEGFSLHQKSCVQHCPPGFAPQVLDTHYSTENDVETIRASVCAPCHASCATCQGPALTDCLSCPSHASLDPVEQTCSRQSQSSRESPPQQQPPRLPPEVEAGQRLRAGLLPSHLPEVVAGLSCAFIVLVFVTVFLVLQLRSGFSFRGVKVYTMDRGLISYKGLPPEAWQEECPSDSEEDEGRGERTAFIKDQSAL

Sequence	furin cleavage Z-score (7.5 min)	furin cleavage Z-score (15 min)	furin cleavage Z-score (30 min)
CASKFGYGAKAGNASASA [HC1420]	0.531 (inactive)	0.331 (inactive)	-1.23 (inactive)
CALAPGAKQNAGNASASA [HC362]	0.735 (inactive)	-0.827 (inactive)	0.525 (inactive)
CAVVCCSMSQAGNASASA [HC2102]	-0.199 (inactive)	0.851 (inactive)	0.49 (inactive)
CATKLITWGAAGNASASA [HC651]	0.877 (inactive)	-0.214 (inactive)	-0.337 (inactive)
CALYGNEGCGAGNASASA [HC203]	-0.0812 (inactive)	1.22	0.228 (inactive)
CARRRRHPDEAGNASASA [FS-1785]	5.6 (active)	5.56 (active)	4.6 (active)
CARRRRHPDDAGNASASA [FS-3063]	3.1	4.81 (active)	3.91 (active)
CARRHVGPGEAGNASASA [HC1112]	-0.341 (inactive)	-0.961 (inactive)	-0.867 (inactive)
CARRRRHAGEAGNASASA [FS-2404]	6.46 (active)	4.9 (active)	5.66 (active)
CATDNLKCPCAGNASASA [HC1214]	0.631 (inactive)	-2.12 (inactive)	-1.25 (inactive)
CATEEAIYQCAGNASASA [HC1488]	0.306 (inactive)	-0.635 (inactive)	1.07
CAQTLLFNILAGNASASA [HC1063]	0.309 (inactive)	-0.599 (inactive)	0.404 (inactive)
CATTSCSGSWAGNASASA [HC1877]	-0.56 (inactive)	-0.299 (inactive)	-0.313 (inactive)
CAEGPCHRPSAGNASASA [HC2336]	0.811 (inactive)	0.167 (inactive)	0.259 (inactive)
CARPFRYKRKAGNASASA [FS-1402]	7.84 (active)	8.54 (active)	7.38 (active)
CARPYRCKIKAGNASASA [FS-3032]	-0.856 (inactive)	-0.224 (inactive)	1.6
CARPFRSFVPAGNASASA [FS-2499]	0.343 (inactive)	1.12	0.335 (inactive)
CAIITRYKRKAGNASASA [FS-338]	6.56 (active)	6.04 (active)	6.05 (active)
CANSSPPVVPAGNASASA [HC767]	-0.356 (inactive)	1.59	-0.293 (inactive)
CAGVWRVDGIAGNASASA [HC1169]	-0.937 (inactive)	0.416 (inactive)	-0.826 (inactive)
CANCTTPCSGAGNASASA [HC1961]	-0.578 (inactive)	-3.89 (inactive)	1.28
CARHARNVDRAGNASASA [FS-1953]	6.92 (active)	10.7 (active)	9.36 (active)
CAMKYEIASEAGNASASA [NG5]	-0.26 (inactive)	-1.67 (inactive)	0.146 (inactive)
CARHARQASEAGNASASA [FS-3155]	1.74	4.48 (active)	5.03 (active)
CARGYKGVWRAGNASASA [HC1167]	0.51 (inactive)	0.617 (inactive)	-0.00561 (inactive)
CARVARTVDRAGNASASA [FS-2469]	5.8 (active)	7.75 (active)	8.43 (active)
CARPAREVDRAGNASASA [FS-2356]	5.34 (active)	5.29 (active)	4.96 (active)
CARHRKNVDRAGNASASA [FS-1716]	-0.386 (inactive)	1.53	1.32
CARHARFGKKAGNASASA [FS-2210]	0.851 (inactive)	-1.52 (inactive)	1.21

From the supplement of paper PMC3545927
